What was measured:
Assay type in all cases: functional
[1] = tested on: Plasmodium falciparum; experiment: GSK_TCMDC: Inhibition of Plasmodium falciparum 3D7 in whole red blood cells, using parasite LDH activity as an index of growth. Test compounds present at 2uM
[2] = tested on: Plasmodium falciparum; experiment: GSK_TCMDC: Inhibition of Plasmodium falciparum Dd2 in whole red blood cells, using parasite LDH activity as an index of growth. Test compounds present at 2uM
[3] = tested on: HepG2; experiment: GSK_TCMDC: Percent inhibition of human HepG2 cell line. Test compounds present at 10uM.

Row | SMILES | Inhibition [1] [%] | Inhibition [2] [%] | Inhibition [3] [%]
1 | Br.Oc1ccccc1CCNC1CCc2ccccc2C1 (stereo not drawn) | 96 | 95 | 0
2 | CC(C#N)Cc1ccc(-c2cnc(N)c3cc(-c4ccnc(N)n4)ccc23)cc1 (stereo not drawn) | 96 | 62 | 56
3 | O=C(C=Cc1cn(-c2ccccc2)nc1-c1ccccc1)N1CCN(c2ccncc2)CC1 | 90 | 20 | 11
4 | COc1ccc2ccccc2c1C=NNc1ccnc2cc(Cl)ccc12 | 100 | 94 | 20
5 | CC(=O)c1c(Nc2c(C)cc(C)cc2C)oc(C)cc1=O | 95 | 83 | 7
6 | O=C(Nc1ccccc1)Nc1cccc(-c2ccc(-c3nc4cc(C(F)(F)F)ccc4[nH]3)cc2)c1 | 100 | 37 | 48
7 | CC(C)CCN1CCCN(Cc2cccc(NC(=O)c3ccc(-c4ccccc4)cc3)c2)CC1.O=C(O)C(F)(F)F | 92 | 21 | 27
8 | Cc1ccc(Nc2nc(C)cc(NC3CC3)n2)cc1 | 97 | 15 | 0
9 | Cc1[nH]c(C)c(-c2ccc(-c3ccc(Cl)cc3)cc2)c(=O)c1Cl | 96 | 96 | 0
10 | Cc1ccccc1CNC(=O)Nc1cccc(-c2csc(NC(=N)N)n2)c1 | 99 | 14 | 2
11 | O=C(Nc1ccccc1)OCCOc1ccc(CC2SC(=O)NC2=O)cc1 (stereo not drawn) | 100 | 0 | 1
12 | COc1cc(CCNC(=N)/C=C/c2ccc(Cl)cc2)ccc1Cl.Cl | 100 | 16 | 68
13 | Cc1cc(-c2cccc(CNC3CCN(C)CC3)c2)ccc1S(=O)(=O)NCc1ccccc1.O=C(O)C(F)(F)F | 99 | 90 | 53
14 | CC[C@H](NC(=O)c1c(N)c(-c2sccc2Cl)nc2ccccc12)c1ccccc1 | 99 | 92 | 0
15 | CCCOc1ccc(-c2nonc2NC(=O)c2cccc(OC)c2)cc1OCCC | 94 | 100 | 18
16 | Br.COc1nc(-n2ccc(=N)cc2)nc2ccccc12 | 90 | 45 | 15

Row | SMILES | Inhibition [1] [%] | Inhibition [2] [%] | Inhibition [3] [%]
17 | O=C(Nc1cccnc1)c1ccc(-c2cc3ccncc3cc2OC2CCNCC2)s1 | 97 | 12 | 0
18 | CC(C)(C)NCC(O)COc1ccc(Cl)cc1C1=NNC(=O)CC1.Cl (stereo not drawn) | 96 | 0 | 6
19 | O=C(CSc1nnc(-c2ccccc2Br)[nH]1)c1c[nH]c2ccccc12 | 100 | 95 | 7
20 | O=C(Nc1ccc(C(F)(F)F)cc1)c1ccc(NCCCN2CCCCCC2)c([N+](=O)[O-])c1 | 100 | 98 | 42
21 | CC(=O)Nc1ccc(S(=O)(=O)Nc2ccc(Nc3nc(C)cc(N(C)C)n3)cc2)cc1 | 100 | 22 | 0
22 | Cl.Cn1ncc2c3c(CCN4CCC(NCc5cc6c(cn5)OCCO6)CC4)c(Cl)cnc3ccc21 | 95 | 34 | 1
23 | COc1ccccc1C1CCN(C2CCC(NC(=O)c3cc(-c4ccc(Cl)cc4)cs3)CC2)CC1 (stereo not drawn) | 100 | 100 | 61
24 | Fc1ccc2[nH]c(-c3ccc(-c4ccc(CNCCc5ccncc5)cc4)cc3)nc2c1.O=C(O)C(F)(F)F | 100 | 97 | 23
25 | CN1CCC(Oc2ccc(CN3CC[C@H](NC(=O)c4ccc(Cl)c(F)c4)C3)c3ccccc23)C1.O=C(O)C(F)(F)F (stereo partly drawn) | 100 | 65 | 51
26 | FC(F)(F)c1ccc(-c2ccc(CNC3CCN(CCN4CCOCC4)CC3)cc2)cc1 | 100 | 74 | 44
27 | CN(C)CCOc1ccc2c(c1)CN(C)CC2c1ccccc1.Cl (stereo not drawn) | 91 | 0 | 15
28 | Cc1nc(N)nc(N)c1-c1ccc2ccccc2c1 | 97 | 2 | 60
29 | O=C(Cc1c[nH]cn1)Nc1ccc(-c2ccc(-c3nc4cc(C(F)(F)F)ccc4[nH]3)s2)cc1 | 100 | 99 | 48
30 | CCCCNc1c(C(=O)OCC)c(C)nc2c1[nH]c1ccccc12 | 100 | 58 | 0
31 | CCCCCCN1CCCN(Cc2ccc(C(=O)Nc3ccc(Cl)cc3)cc2)CC1.O=C(O)C(F)(F)F | 89 | 54 | 50

Source: ChEMBL document CHEMBL1157539, “Thousands of chemical starting points for antimalarial lead identification” (Nature, 2010)
